Assay outcomes: PubChem, The Scripps Research Institute Molecular Screening Center
PAFAH2 FP inh – inhibitors of human PAFAH2; Q99487; recombinant PAFAH2, FP-rhodamine activity probe, fluorescence polarization; inhibition, % at 3.39 µM; hit rate 0.99% among 340,000; AID 492956;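 active = inhibition above the mean over all tested compounds plus 3 SD, cut at about 30% in these data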;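 note: inhibitors block probe labeling of enzyme so polarization drops; 0% = enzyme with DMSO and 100% = wells lacking PAFAH2 protein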
PAFAH1B2 FP inh – PAFAH1B2 (human) inhibition; P68402; recombinant PAFAH1B2, FP-rhodamine activity probe, fluorescence polarization; inhibition, % at 3.39 µM; hit rate 1.2% among 340,000; AID 492953;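 active = inhibition above the mean of all tested compounds plus 3 SD, cut at about 24% in these data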;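 note: 0% = enzyme with DMSO and 100% = wells lacking PAFAH1B2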
LYPLA1 inh – counter-screen for PME1 inhibitors: inhibitors of human LYPLA1 | O75608 | recombinant LYPLA1, FP-Rh probe fluorescence polarization | inhibition, % at 5.9 µM | hit rate 0.16% among 320,000 | AID 2174;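 active = inhibition above the mean of all tested compounds plus 3 SD, set per campaign, cut at about 14% in these data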;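 note: inhibitors block serine hydrolase probe labeling of LYPLA1 so polarization falls; 0% = enzyme with DMSO and 100% = wells lacking LYPLA1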
Target sequence (O75608 whole entry, looked up): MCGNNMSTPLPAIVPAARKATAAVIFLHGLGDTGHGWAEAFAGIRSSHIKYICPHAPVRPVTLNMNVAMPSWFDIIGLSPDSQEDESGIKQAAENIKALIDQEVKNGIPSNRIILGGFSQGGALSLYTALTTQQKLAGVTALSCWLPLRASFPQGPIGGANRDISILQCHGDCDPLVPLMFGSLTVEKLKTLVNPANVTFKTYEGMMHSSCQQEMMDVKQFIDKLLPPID
PAFAH1B3 inh – PAFAH1B3 (human) inhibition; recombinant PAFAH1B3, FP-rhodamine probe, fluorescence polarization; inhibition, % at 3.39 µM; hit rate 0.28% among 340,000; AID 492972;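 active = inhibition above the screen-wide average of all tested compounds plus 3 SD, cut at about 25% in these data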;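 note: 0% = enzyme with DMSO only and 100% = wells lacking PAFAH1B3 protein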
pPAFAH FP inh – pPAFAH (human) enzyme inhibition. recombinant pPAFAH, FP-rhodamine probe fluorescence polarization. inhibition, % at 3.39 µM. hit rate 1.5% among 330,000. AID 463082;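 active = inhibition above the mean inhibition across the screen plus 3 SD, cut at about 25% in these data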;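 note: inhibitors block binding of the rhodamine activity-based probe so polarization drops; 0% = enzyme with DMSO and 100% = wells lacking pPAFAH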
LYPLA2 inh – LYPLA2 (human) inhibition in PME1 counter-screen. inhibition, % at 5.9 µM. recombinant LYPLA2, FP-Rh probe fluorescence polarization. hit rate 0.38% among 320,000. O95372;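 active = inhibition above the screen-wide mean plus 3 SD, limit set per campaign, cut at about 26% in these data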;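 note: 0% = LYPLA2 with DMSO and 100% = wells lacking LYPLA2 enzyme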
Target sequence (O95372 whole entry, looked up): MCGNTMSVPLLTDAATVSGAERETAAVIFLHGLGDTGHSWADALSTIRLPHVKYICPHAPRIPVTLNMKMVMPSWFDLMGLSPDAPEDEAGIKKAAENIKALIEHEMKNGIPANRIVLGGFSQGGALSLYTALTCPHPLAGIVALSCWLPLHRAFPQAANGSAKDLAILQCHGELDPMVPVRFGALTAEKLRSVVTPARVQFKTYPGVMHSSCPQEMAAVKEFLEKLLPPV
The depositor's hits bear a star; . = no result shown. Shown are actives, neighbours in structure and some others; about 2.9% of the full set was active somewhere.

SMILES | PAFAH2 FP inh | PAFAH1B2 FP inh | LYPLA1 inh | PAFAH1B3 inh | pPAFAH FP inh | LYPLA2 inh
Cn1c(-c2ccccc2)cnc1NCc1cccc([N+](=O)[O-])c1 | -2.7 | 1.8 | 1.0 | 9.1 | 0.5 | 4.6
O=C(OCC(=O)c1ccc(Cl)s1)c1cnccn1 | 7.6 | 3.2 | -4.0 | 2.3 | 26.1* | -0.5
O=[N+]([O-])c1ccc(S(=O)(=O)NNC(=S)NCCc2ccccc2)cc1 | 1.6 | 42.0* | -0.9 | 6.0 | 6.7 | 3.7
Cc1ccc(C)c(NC(NC(=O)c2ccccn2)C(Cl)(Cl)Cl)c1 (stereo unspecified) | 1.7 | -2.0 | -3.3 | -1.6 | 0.3 | 10.1
CCCCNc1ccc2c3c(cccc13)C(=O)N(CCCC)C2=O | 34.0* | 20.6 | . | 30.7* | . | .
N#CCC(=O)Nc1ccc(C(=O)OCC(=O)NNC(=O)c2ccc(Cl)cc2)cc1 | 15.9 | 3.0 | -12.3 | -6.3 | 12.3 | -25.6
O=C1/C(=C/c2cccs2)CCC/C1=C\c1cccs1 | -1.4 | 11.7 | -1.9 | 8.2 | 29.1* | 2.3
c1ccc(-c2csc(Cc3nnc4n3CCCCC4)n2)cc1 | -9.2 | -3.1 | 2.6 | 4.3 | -0.3 | 2.3
COc1cc(-c2ccc3oc(-c4cccc(C)c4)c(C#CC4(O)CCCCC4)c3c2)cc(OC)c1OC | -8.4 | -2.8 | . | -6.6 | 27.1* | .
N[C@@H](Cc1ccccc1)c1nnc(SC/C=C/c2ccccc2)o1 | -3.2 | 2.7 | -0.9 | 0.3 | 2.9 | 1.4
COc1cccc(CN(C)C(=O)c2cc(S(=O)(=O)N3CCCCCC3)ccc2OC)c1 | -4.4 | 1.7 | -3.0 | -6.1 | 1.0 | -1.0
CC1CCCC(NC(=O)COC(=O)c2ccc([N+](=O)[O-])s2)C1C (stereo unspecified) | 65.6* | 14.9 | . | 53.2* | 16.4 | .
CCN(C(=O)COC(=O)C1=COCCO1)c1ccccc1 | -1.9 | 6.8 | 2.4 | 4.6 | 3.7 | 4.6
CC(=O)NS(=O)(=O)c1ccc(NC(=O)NC2CCCCC2)cc1 | 12.1 | 4.5 | 0.1 | 8.8 | 3.5 | 1.9
COc1ccc(OC)c(/C=C2\SC(=S)N(NS(=O)(=O)c3ccc(C)cc3)C2=O)c1 | 13.7 | -0.5 | -8.0 | 9.4 | 25.7* | -3.9
CCN(C(=O)CSc1nc2cc(C(F)(F)F)ccc2n1Cc1ccccc1)C1CCS(=O)(=O)C1 (stereo unspecified) | 5.8 | -2.1 | -4.8 | 8.0 | 29.1* | 2.7
CN(C)S(=O)(=O)c1ccc(C(=O)OCc2nnc(-c3ccccc3)o2)cc1 | 4.4 | 4.2 | -1.4 | 3.2 | 0.1 | 6.5
CCCCN(Cc1nc2ccccc2c(=O)[nH]1)C(=O)c1nn(C)c(=O)c2ccccc12 | 80.9* | 42.2* | . | 76.0* | . | .
O=C(Cc1ccc(Cl)cc1Cl)Nc1cccc(S(=O)(=O)Nc2ccccc2F)c1 | -5.7 | 21.1 | -8.2 | -8.4 | 27.3* | -5.6
COc1ccc(CCN2C(=O)c3[nH]nc(-c4ccccc4O)c3C2c2cccc(O)c2)cc1OC (stereo unspecified) | -11.9 | -1.9 | -11.9 | -7.3 | -0.4 | -16.2
CN(C)c1ccc2cc(S(=O)(=O)O)cc(O)c2c1 | 37.6* | 37.6* | . | 52.1* | . | .
CCOC(=O)N1CCN(S(=O)(=O)c2ccc(C(=O)NNc3nc4cc(C)cc(C)c4s3)cc2)CC1 | 14.2 | 2.4 | 6.4 | 15.6 | 28.0* | 9.3
CSc1sc(-c2ccnc(SCCS(C)(=O)=O)n2)c(-c2ccccc2)c1C#N | 5.8 | 1.4 | 4.6 | 2.4 | 0.9 | 0.4
COc1ccc(S(=O)(=O)Nc2ccc3c(c2)C(=O)N([C@H](C)CO)C[C@H](C)[C@@H](CN(C)S(=O)(=O)c2cccs2)O3)cc1 | 7.5 | 25.5* | . | 6.6 | 5.0 | .
CCOC(=O)N1CCN(C(=O)c2ccc3c(=O)n(CCC4=CCCCC4)c(=S)[nH]c3c2)CC1 | 8.7 | 24.8* | -1.1 | 3.2 | 5.5 | -1.7
SMILES | PAFAH2 FP inh | PAFAH1B2 FP inh | LYPLA1 inh | PAFAH1B3 inh | pPAFAH FP inh | LYPLA2 inh
Cc1cc(SCC#N)n2nc(C)c(-c3ccccc3)c2n1 | 9.4 | -1.1 | 1.5 | 3.2 | 31.9* | -5.4
COc1ccccc1NC(=O)COC(=O)c1ccc2c(c1)OCCO2 | 6.0 | 2.2 | 1.1 | -2.2 | 3.1 | -1.5
C[C@H](CO)N1C[C@H](C)[C@@H](CN(C)C(=O)Nc2ccc(C(F)(F)F)cc2)Oc2ccc(NS(=O)(=O)c3cccs3)cc2C1=O | 9.6 | 2.4 | . | 4.7 | 13.4 | .
O=C(NCc1ccccc1)C12CC3CC(CC(C3)C1)C2 | 1.2 | 12.4 | 0.9 | 13.4 | -5.9 | -0.5
Cc1ccccc1NC(=O)c1sc2nc(N3CCOCC3)c3c(c2c1N)CCCC3 | -0.5 | 3.0 | -3.6 | 4.0 | 27.1* | -1.1
O=C(O)Cc1ccc(NC(=O)COc2ccc3ccccc3c2)cc1 | -2.7 | 3.6 | -5.2 | 5.6 | 6.8 | -1.8
CCOC(=O)N1CCN(C(=O)C2CCCN(S(=O)(=O)c3c(C)cc(C)cc3C)C2)CC1 (stereo unspecified) | -1.2 | -1.2 | -3.4 | 7.9 | 3.4 | 2.4
Cc1ccccc1C(=O)NC(CC(C)C)C(=O)N1CCN(c2ccccc2)CC1 (stereo unspecified) | -11.7 | -4.0 | -3.1 | 7.1 | 2.0 | 1.7
Cc1cc(C)c(NS(=O)(=O)c2ccc(Cl)c(C(=O)O)c2)c(C)c1 | 2.2 | 3.2 | -0.5 | 5.7 | 6.7 | 2.2
Cc1ccc(-c2nnc(SCC#CCOC(=O)c3cccs3)o2)cc1 | 4.0 | 10.5 | -3.1 | -1.0 | 0.7 | 5.6
